Results from PubChem BioAssay (NCATS).
Inconclusive results are not listed. A number with no mark means an inactive call. Activity calls are given as the source filed them. Calls follow the shape of the dose curve; as a rule, active = well fitted curve in the direction sought with a large enough effect; inconclusive = small, poorly fitted or top-dose-only effect, or another doubt; inactive = no such curve, though single readings can be large; an effect the other way counts as inactive or inconclusive.

Columns and labels:
[1] = system: CASKI; assay: Primary qHTS to identify gynecologic anti-cancer compounds using libraries of approved drugs and bioactive compounds (AID 1345084); settings: Gynecologic cancer cell panel viability, ATPlite luminescence, 48 h; series mostly up to 57.5 µM; also: nearly all actives have a fitted effect of over 55% in size
Method in brief: (§1)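 ATP-based viability (ATPlite), 1,000 cells/well, 16 h pre-incubation, 48 h compound at 37 C, 5% CO2, 15 min RT before read.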

[2] = system: HeLa; assay: as above; settings: Gynecologic cancer cell panel viability, ATPlite luminescence, 48 h; series mostly up to 57.5 µM
Method in brief: as §1

[3] = system: Hek293T; assay: as above; settings: Gynecologic cancer cell panel viability, ATPlite luminescence, 48 h, control line for the selectivity index; series mostly up to 57.5 µM
Method in brief: as §1

[4] = system: JEG-3; assay: as above; settings: Gynecologic cancer cell panel viability, ATPlite luminescence, 48 h; series mostly up to 57.5 µM
Method in brief: as §1

[5] = system: OV90; assay: as above; settings: Gynecologic cancer cell panel viability, ATPlite luminescence, 48 h; series mostly up to 57.5 µM
Method in brief: as §1

[6] = system: SKOV3; assay: as above; settings: Gynecologic cancer cell panel viability, ATPlite luminescence, 48 h; series mostly up to 57.5 µM
Method in brief: as §1

[7] = system: Es-2; assay: as above; settings: Gynecologic cancer cell panel viability, ATPlite luminescence, 48 h; series mostly up to 57.5 µM
Method in brief: as §1

[8] = system: PA-1; assay: as above; settings: Gynecologic cancer cell panel viability, ATPlite luminescence, 48 h; series mostly up to 57.5 µM
Method in brief: as §1

[9] = system: Tov-21-G; assay: as above; settings: Gynecologic cancer cell panel viability, ATPlite luminescence, 48 h; series mostly up to 57.5 µM
Method in brief: as §1

[10] = system: Tov112D; assay: as above; settings: Gynecologic cancer cell panel viability, ATPlite luminescence, 48 h; series mostly up to 57.5 µM
Method in brief: as §1

[11] = qHTS assay to identify inhibitors of the type 1 interferon - major histocompatibility complex class I in skeletal muscle: Counter screen cell viability and HiBit confirmation (AID 1347412); settings: iHSKM muscle cells + IFN-b, HiBiT or CellTiter-Glo, 24 h; for Potency: HiBiT; for activity change, negative = inhibition: Viability, at 45.9 µM (top of the series); as to all read-outs here: nearly all actives have a fitted effect of over 60% in size
Method in brief: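 After 24 h with human IFN-beta (4 ng/ml) and compound titrations (top 46 uM final, 1:3, 12 points), HLA-B HiBit myoblasts were lysed for either Nano-Glo HiBiT luminescence or CellTiter Glo viability on paired plates.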
% is scaled to controls: 0 for no effect and ±100 for the full control effect; potency is read from the fitted curve at half-maximal effect.

Which results are given for `CCn1c(=O)c(-c2ccn[nH]2)cc2c(C)nc(N)nc21`?
Potency [1]: 15.8 µM (active); Potency [2]: 8.91 µM (active); Potency [3]: 8.91 µM (active); Potency [4]: inactive; Potency [5]: 14.1 µM (active); Potency [6]: 10 µM (active)

What does the source list for `O=S(=O)(Nc1ccccn1)c1ccc(N=Cc2c(O)[nH]c3ccc4ncsc4c23)cc1`?
activity change, negative = cytotoxicity [1]: 20.8% [at 11.6 µM]; activity change, negative = cytotoxicity [7]: -0.0602% [at 11.6 µM]; activity change, negative = cytotoxicity [3]: 20.8% [at 11.6 µM]; activity change, negative = cytotoxicity [4]: 3.65% [at 11.6 µM]; activity change, negative = cytotoxicity [5]: -9.17% [at 11.6 µM]; activity change, negative = cytotoxicity [8]: -2.66% [at 11.6 µM]; activity change, negative = cytotoxicity [9]: 18.8% [at 11.6 µM]

With `COc1cc2ncnc(N3CCC(Oc4cnc5ccccc5n4)C3)c2cc1OC` (stereo unspecified) as the molecule, how does the Potency [1] read?
Its Potency is 7.08 µM (active).

What about the Potency [7] of the same molecule?
The Potency was 3.98 µM (active).

And the Potency [2]?
Its Potency is 1.78 µM (active).

And the Potency [3]?
The Potency was 3.55 µM (active).

What about the Potency [10] of the same molecule?
The Potency was 1 µM (active).

Which results are given for `CNC(=O)c1ccccc1Nc1nc(Nc2ccc(N3CCNCC3)cc2)ncc1Cl`?
Potency [1]: 0.355 µM (active); Potency [7]: 2.24 µM (active); Potency [2]: 0.0398 µM (active); Potency [3]: 0.631 µM (active); Potency [8]: 0.316 µM (active); Potency [9]: 0.355 µM (active)

Which Potency [1] does the source give for `CS(=O)(=O)N1CCC(NC(=O)c2[nH]ncc2NC(=O)c2c(Cl)cccc2Cl)CC1` here?
The Potency was 7.94 µM (active).

What about the Potency [7] of the same molecule?
The Potency was 4.47 µM (active).

What about the Potency [2] of the same molecule?
Its Potency is 10 µM (active).

What about the Potency [3] of the same molecule?
Its Potency is 5.01 µM (active).

What about the Potency [4] of the same molecule?
The Potency was “inactive”.

What about the Potency [8] of the same molecule?
The Potency was 3.98 µM (active).

What about the Potency [10] of the same molecule?
The Potency was 8.91 µM (active).

And the Potency [11]?
Its Potency is 1.98 µM (active).

What about the activity change, negative = inhibition [11] of the same molecule?
The activity change, negative = inhibition was 12.3%.

For `c1cc(Nc2cc(C3CC3)[nH]n2)nc(Nc2ccc3nc[nH]c3c2)n1`, which Potency [1] is on record?
Its Potency is 1.78 µM (active).

And the Potency [7]?
The Potency was 12.6 µM (active).

What about the Potency [4] of the same molecule?
Its Potency is “inactive”.

And the Potency [8]?
The Potency was 3.98 µM (active).

And the Potency [10]?
The Potency was 1.12 µM (active).

What about the Potency [11] of the same molecule?
The Potency was 1.4 µM (active).

What about the activity change, negative = inhibition [11] of the same molecule?
The activity change, negative = inhibition was 24.1%.

With `CO[C@@H](C)Cn1c(=O)n(C)c2cnc3ccc(-c4cncc(C(C)(C)O)c4)cc3c21` as the molecule, how does the Potency [1] read?
The Potency was 5.01 µM (active).

And the Potency [2]?
The Potency was 6.31 µM (active).

And the Potency [3]?
Its Potency is 0.562 µM (active).

What about the Potency [4] of the same molecule?
The Potency was 31.6 µM (active).

What about the Potency [8] of the same molecule?
The Potency was 0.891 µM (active).

For `CNC(=O)c1ccccc1Nc1nc(Nc2ccc3c(c2OC)CCC[C@@H](N2CCN(CCO)CC2)C3)ncc1Cl`, which Potency [1] is on record?
The Potency was 12.6 µM (active).

What about the Potency [5] of the same molecule?
Its Potency is 7.94 µM (active).

And the Potency [8]?
The Potency was 10 µM (active).

And the Potency [9]?
The Potency was 10 µM (active).

Which results are given for `N#CC(c1ccnc(OCc2ccc(CN3CCOCC3)cc2)n1)c1nc2ccccc2s1` (stereo unspecified)?
Potency [7]: inactive; Potency [2]: inactive; Potency [4]: 10 µM (active); Potency [5]: 7.94 µM (active); Potency [8]: inactive; Potency [6]: 7.94 µM (active); Potency [10]: inactive

Which Potency [1] does the source give for `COc1ncc(Nc2ncc([C@H](C)N3CCN(S(C)(=O)=O)CC3)cc2-c2nc(C)nc(N)n2)cc1F` here?
Its Potency is 1 µM (active).

And the Potency [7]?
Its Potency is “inactive”.

And the Potency [3]?
The Potency was 0.794 µM (active).

And the Potency [5]?
The Potency was “inactive”.

What about the Potency [6] of the same molecule?
The Potency was 2.82 µM (active).

And the Potency [10]?
The Potency was “inactive”.

With `CNS(=O)(=O)c1ccccc1Nc1nc(Nc2ccc(N3CCN(C)CC3)cc2OC)ncc1Cl` as the molecule, how does the Potency [1] read?
Its Potency is 7.08 µM (active).

What about the Potency [7] of the same molecule?
The Potency was 12.6 µM (active).

What about the Potency [2] of the same molecule?
Its Potency is 2 µM (active).

And the Potency [3]?
The Potency was 12.6 µM (active).

And the Potency [6]?
The Potency was 3.55 µM (active).

And the Potency [10]?
The Potency was 10 µM (active).

With `C=C(C)C(=O)O[C@H]1CC2=CC(C/C(C)=C\[C@H]3OC(=O)C(=C)[C@H]13)OC2=O` (stereo partly specified) as the molecule, how does the Potency [1] read?
The Potency was “inactive”.

And the Potency [2]?
Its Potency is “inactive”.

And the Potency [4]?
Its Potency is “inactive”.

What about the Potency [5] of the same molecule?
The Potency was “inactive”.

And the Potency [6]?
The Potency was “inactive”.

And the Potency [10]?
The Potency was “inactive”.

For `Nc1ccc(-c2cccc3c(=O)cc(N4CCOCC4)oc23)cc1`, which Potency [1] is on record?
Its Potency is 12.6 µM (active).

What about the Potency [4] of the same molecule?
The Potency was “inactive”.

What about the Potency [5] of the same molecule?
Its Potency is 11.2 µM (active).

With `CN(C)C1CCN(C(=O)c2ccc(NC(=O)Nc3ccc(-c4nc(N5CCOCC5)nc(N5CCOCC5)n4)cc3)cc2)CC1` as the molecule, how does the Potency [1] read?
Its Potency is 0.282 µM (active).

And the Potency [2]?
The Potency was 0.562 µM (active).

What about the Potency [3] of the same molecule?
The Potency was 0.398 µM (active).

With `C=C1C(OC(C)=O)CCC2(C)CC3(OC)OC(=O)C(C)=C3CC12` (stereo unspecified) as the molecule, how does the Potency [7] read?
The Potency was “inactive”.

And the Potency [2]?
The Potency was “inactive”.

What about the Potency [3] of the same molecule?
The Potency was “inactive”.

What about the Potency [8] of the same molecule?
The Potency was “inactive”.

What about the Potency [9] of the same molecule?
The Potency was “inactive”.

And the Potency [10]?
The Potency was “inactive”.

With `CC(C)C(CO)Nc1nc(Nc2cc(N)cc(Cl)c2)c2ncn(C(C)C)c2n1` (stereo unspecified) as the molecule, how does the Potency [2] read?
Its Potency is 25.1 µM (active).

What about the Potency [8] of the same molecule?
The Potency was 14.1 µM (active).

What about the Potency [6] of the same molecule?
The Potency was 28.2 µM (active).

And the Potency [9]?
Its Potency is 22.4 µM (active).

What about the Potency [10] of the same molecule?
The Potency was 20 µM (active).

With `Cc1cc(C)c(Nc2ccnc(Nc3ccc(C#N)cc3)n2)c(C)c1` as the molecule, how does the Potency [4] read?
Its Potency is “inactive”.

And the Potency [5]?
The Potency was 10 µM (active).

What about the Potency [8] of the same molecule?
Its Potency is “inactive”.

With `C/C=C/c1ccc(O[C@@H]2O[C@H](CO)[C@@H](O)[C@H](O)[C@H]2O)c(OC)c1` as the molecule, how does the Potency [5] read?
Its Potency is “inactive”.

What about the Potency [10] of the same molecule?
The Potency was “inactive”.

For `Cc1c(C(=O)N2CCOc3ccc(-c4ccc(N)nc4)cc3C2)ccc(S(C)(=O)=O)c1F`, which Potency [4] is on record?
Its Potency is “inactive”.

Which results are given for `O=C(Nc1ccc(S(=O)(=O)C(F)(F)F)cc1)C1=CCN(c2ncccc2C(F)(F)F)CC1`?
Potency [4]: inactive; Potency [9]: inactive

For `C=C1C(=O)OC2C1CCC(=C)C1CC(OC(C)=O)C(=C)C12` (stereo unspecified), which Potency [2] is on record?
Its Potency is “inactive”.

And the Potency [6]?
Its Potency is “inactive”.

What about the Potency [10] of the same molecule?
The Potency was “inactive”.

Which Potency [3] does the source give for `Cn1c(=O)n(-c2ccc(C(C)(C)C#N)cc2)c2c3cc(C#Cc4cccnc4)ccc3ncc21` here?
Its Potency is 0.0891 µM (active).

What about the Potency [5] of the same molecule?
Its Potency is 0.224 µM (active).

What about the Potency [8] of the same molecule?
The Potency was 0.282 µM (active).

And the Potency [9]?
The Potency was 0.158 µM (active).
